Data taken from the supplement of paper PMC6089552.
The whole screen tested about 3,200 compounds, of which about 300 (9.4%) showed activity. This is one part of a sample in which actives are shown more often than they occur.

Test system: A673/TR/shEF
Assay: cell viability (LOESS-normalised, relative to median of negative controls) (log2 ratio); higher = more viable cells (less compound effect), active = hit call of the paper (over 3 MAD below the median)
Conditions: treatment time: 72 h
Method in brief: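 Viability of A673/TR/shEF Ewing sarcoma cells was determined by CellTiter-Glo luminescence. The cells, at 1,500 per well in 384-well plates, were grown with or without doxycycline from 24 h before compound addition to switch on EWS-FLI1 shRNA knockdown, then exposed for three days to library compounds at two or more concentrations or to DMSO controls. Signals were LOESS-corrected plate by plate, normalised to the negative-control median and log2-transformed.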

[1] = 0.25 µM, library screen: screen1, EWS-FLI1 expression: high (no doxycycline)
[2] = 0.25 µM, library screen: screen1, EWS-FLI1 expression: low (doxycycline-induced shRNA knockdown)
[3] = 2.5 µM, library screen: screen1, EWS-FLI1 expression: high (no doxycycline)
[4] = 2.5 µM, library screen: screen1, EWS-FLI1 expression: low (doxycycline-induced shRNA knockdown)
[5] = 0.103 µM, library screen: screen3, EWS-FLI1 expression: high (no doxycycline)
[6] = 0.103 µM, library screen: screen3, EWS-FLI1 expression: low (doxycycline-induced shRNA knockdown)
[7] = 0.308 µM, library screen: screen3, EWS-FLI1 expression: high (no doxycycline)
[8] = 0.308 µM, library screen: screen3, EWS-FLI1 expression: low (doxycycline-induced shRNA knockdown)
[9] = 0.926 µM, library screen: screen3, EWS-FLI1 expression: high (no doxycycline)
[10] = 0.926 µM, library screen: screen3, EWS-FLI1 expression: low (doxycycline-induced shRNA knockdown)
[11] = 2.8 µM, library screen: screen3, EWS-FLI1 expression: high (no doxycycline)
[12] = 2.8 µM, library screen: screen3, EWS-FLI1 expression: low (doxycycline-induced shRNA knockdown)
[13] = 8.3 µM, library screen: screen3, EWS-FLI1 expression: high (no doxycycline)
[14] = 8.3 µM, library screen: screen3, EWS-FLI1 expression: low (doxycycline-induced shRNA knockdown)
[15] = 25 µM, library screen: screen3, EWS-FLI1 expression: high (no doxycycline)
[16] = 25 µM, library screen: screen3, EWS-FLI1 expression: low (doxycycline-induced shRNA knockdown)
[17] = 0.25 µM, library screen: screen2, EWS-FLI1 expression: high (no doxycycline)
[18] = 0.25 µM, library screen: screen2, EWS-FLI1 expression: low (doxycycline-induced shRNA knockdown)
[19] = 2.5 µM, library screen: screen2, EWS-FLI1 expression: high (no doxycycline)
[20] = 2.5 µM, library screen: screen2, EWS-FLI1 expression: low (doxycycline-induced shRNA knockdown)
[21] = 0.025 µM, library screen: screen2, EWS-FLI1 expression: high (no doxycycline)
[22] = 0.025 µM, library screen: screen2, EWS-FLI1 expression: low (doxycycline-induced shRNA knockdown)
[23] = 25 µM, library screen: screen2, EWS-FLI1 expression: high (no doxycycline)
[24] = 25 µM, library screen: screen2, EWS-FLI1 expression: low (doxycycline-induced shRNA knockdown)

Measured: cell viability (log2)

Oc1ccc2c(c1)OC[C@H]1c3cc4c(cc3O[C@@H]21)OCO4
inactive: [1] 0.0543 | [2] -0.104 | [3] 0.119 | [4] 0.0894

Oc1ccc([C@H]2Oc3cc(O)cc(O)c3C[C@H]2O)cc1
inactive: [1] 0.0303 | [2] -0.000667 | [3] 0.0839 | [4] -0.00856

Oc1ccc([C@@H]2Oc3ccc(O)cc3[C@@H]3CCC[C@@H]32)cc1
active: [15] -0.181
inactive: [5] -0.0128 | [6] 0.0648 | [7] -0.0264 | [8] -0.0313 | [9] -0.0384 | [10] 0.0122 | [11] -0.0259 | [12] 0.00446 | [13] -0.0456 | [14] 0.0022 | [16] -0.0464

COc1cc(CN2CCN(Cc3cccc(OC)c3OC)CC2)c([N+](=O)[O-])cc1OC
inactive: [1] 0.00876 | [2] 0.0541 | [3] 0.119 | [4] -0.0278

CC1(C)OC(=O)CC(O)[C@@]2(C)C1CC(=O)[C@]1(C)C2CCC2(C)C(c3ccoc3)OC(=O)[C@H]3O[C@]321 (stereo not given in full)
inactive: [1] 0.0277 | [2] 0.0481 | [3] 0.0671 | [4] 0.0691

C[C@]12CCC3c4ccc(OC(=O)CCC(=O)O)cc4CCC3C1CCC2=O (stereo not given in full)
inactive: [1] 0.126 | [2] 0.0832 | [3] 0.102 | [4] 0.0823

C=C/C(C)=C\C[C@@H]1[C@@]2(C)CCCC(C)(C)[C@@H]2CC[C@@]1(C)O
inactive: [1] 0.0522 | [2] 0.0309 | [3] 0.126 | [4] 0.0611

COc1cc2c(cc1O)CC[C@@H]1[C@@H]2CC[C@]2(C)[C@@H](O)CC[C@@H]12
inactive: [5] 0.0202 | [6] 0.0975 | [17] 0.11 | [18] 0.04 | [7] 0.0934 | [8] 0.0693 | [9] -0.0172 | [10] 0.0926 | [19] 0.0437 | [20] 0.0893 | [11] 0.045 | [12] 0.00908 | [13] -0.104 | [14] -0.0169
active: [15] -1.25 | [16] -0.177

C[C@]12CCC3c4ccc(OS(=O)(=O)O)cc4CCC3C1CC[C@H]2O (stereo not given in full)
inactive: [1] 0.0646 | [2] 0.0512 | [3] 0.0988 | [4] 0.092

C[C@]12CC[C@@H]3c4ccc(O)cc4CC[C@H]3[C@@H]1CC[C@@H]2O
inactive: [5] 0.029 | [6] -0.00908 | [1] 0.122 | [2] 0.00576 | [17] 0.147 | [18] 0.0497 | [7] 0.101 | [8] 0.0915 | [9] 0.111 | [10] 0.0539 | [3] 0.0979 | [4] 0.0174 | [19] 0.0738 | [20] 0.0113 | [11] 0.127 | [12] 0.0786 | [13] 0.135 | [14] 0.0545 | [15] 0.166 | [16] 0.0719

COc1ccccc1CN1CCN(Cc2ccc(OC)c(OC)c2)CC1
inactive: [1] 0.0157 | [2] 0.078 | [3] 0.0565 | [4] 0.0117

CC(C)(C)c1ccccc1OCC(O)CN1CCCCC1 (stereo not given)
inactive: [1] 0.09 | [2] 0.0909 | [3] 0.176 | [4] 0.0864

CC(=O)Oc1ccc(-c2coc3cc(OC(C)=O)ccc3c2=O)cc1
inactive: [1] 0.152 | [2] 0.0716 | [3] 0.0709 | [4] 0.0455

CCOC(=O)C1(O)Oc2cc(OC)cc(OC)c2C(=O)C1c1ccccc1 (stereo not given)
inactive: [1] 0.122 | [2] 0.103 | [3] 0.112 | [4] 0.086

CCN(CC)CCCC(C)Nc1ccnc2cc(Cl)ccc12 (stereo not given)
inactive: [21] 0.158 | [22] 0.0518 | [1] 0.0569 | [2] 0.0751 | [17] 0.0978 | [18] 0.0902 | [3] 0.0579 | [4] 0.079 | [19] 0.0873 | [20] 0.0425 | [23] 0.0565 | [24] 0.0987

CCN(CC)CCCC(C)Nc1c2ccc(Cl)cc2nc2ccc(OC)cc12 (stereo not given)
active: [23] -4.23 | [24] -2.71
inactive: [21] 0.148 | [22] 0.0788 | [1] 0.215 | [2] 0.197 | [17] 0.0911 | [18] 0.0849 | [3] 0.176 | [4] 0.252 | [19] 0.0338 | [20] 0.0518

CCN(CCO)CCCC(C)Nc1ccnc2cc(Cl)ccc12 (stereo not given)
inactive: [1] 0.00358 | [2] 0.138 | [3] 0.146 | [4] 0.0473
